Inconclusive results are not listed. Where a call stands in place of a potency, no number is given. Active and inactive are the calls of the source. Unless noted, the call rests on the fitted dose curve.
tested on: not listed separately; assay: cAMP Responsive Elements (CRE) small molecule agonists, cell-based qHTS assay (AID 1963590); settings: CRE-bla HEK293T, beta-lactamase FRET ratio, 3 h; series mostly up to 92.4 µM
How it was run: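 FRET-based beta-lactamase readout (LiveBLAzer B/G, 2 h RT) quantified CRE activation in HEK 293T CRE-bla cells after 3 h treatment with DMSO-dissolved compounds.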

Compound	Potency	activation
CC(C)c1ccc(C(=O)N=C(N)N)cc1S(C)(=O)=O	inactive	
Cc1ccc(N(CC2=NCCN2)c2cccc(O)c2)cc1	inactive	
CCC(C(=O)OCCN(CC)CC)c1ccccc1 (stereo not drawn)	inactive	
COC(=O)c1cccc(Cl)c1	inactive	
Cc1cccc(C(C)(C)C)c1O	inactive	
Cc1cn[nH]c1	inactive	
CCCCCCCCCCCCCCCCCCOS(=O)(=O)O	inactive	
C[Si](C)(CCCN)O[Si](C)(C)CCCN	inactive	
CCCCCCCCCCCCOC(=O)c1ccc(O)cc1	inactive	
O=C1N(c2ccccc2)c2ccccc2C1(Cc1ccncc1)Cc1ccncc1	inactive	
CCC(C=O)CC	inactive	
Cc1ccc2c(Cl)cc(Cl)c(O)c2n1	inactive	
COc1ccc(CN(CCN(C)C)c2ncccn2)cc1	inactive	
CCN1CCCC1CN (stereo not drawn)	inactive	
O=C1C(CCS(=O)c2ccccc2)C(=O)N(c2ccccc2)N1c1ccccc1 (stereo not drawn)	inactive	
C/C(=N/NC(=O)c1ccncc1)C(=O)O	inactive	

Compound	Potency	activation
O=C1Nc2cc(Cl)ccc2Oc2ccccc21	inactive	
Clc1ccc2c(c1)CCc1cccnc1C2=C1CCNCC1	inactive	
CCC(=O)c1c(O)cc(O)cc1O	inactive	
CCCCCCCCN(C)CCCCCCCC	inactive	
CC(C)(C)C(=O)O	inactive	
OCCCCC(O)CO (stereo not drawn)	inactive	
CN(C)CC/C=C1/c2ccccc2COc2ccc(CC(=O)O)cc21	inactive	
C=Cc1ccccc1C=C	inactive	
COc1ccc(/C=C/S(=O)(=O)NC(=O)c2ccc(C)cc2Cl)cc1	inactive	
O=C=NCc1cccc(CN=C=O)c1		1.18% [at 19 µM] (inactive)
Cc1cc(S(=O)(=O)O)c(N)cc1Cl	inactive	
Nc1ccc(S(=O)(=O)Nc2ccccc2)cc1	inactive	
O=Cc1ccc(F)c(Br)c1	inactive	
CCC(CO)(CO)COCC(CC)(CO)CO	inactive	
OCC(CO)(CO)COCC(CO)(CO)CO	inactive	

tested on: not listed separately; assay: cAMP Responsive Elements (CRE) small molecule antagonists, cell-based qHTS assay (AID 1963591; active means well fitted inhibition curve with a large enough effect in the signal ratio in the repeat runs, not every such curve was filed as active; the % refers to the signal ratio); settings: CRE-bla HEK293T, beta-lactamase FRET ratio; series mostly up to 92.4 µM
How it was run: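 qHTS in CRE-bla HEK 293T cells: compound in DMSO, then 0.25 uM NKH477 (final), 3 h at 37 °C/5% CO2; beta-lactamase FRET read-out after 2 h substrate incubation.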

Compound	Potency	activity change, negative = inhibition
COc1ccc(C(=O)c2ccc(OC)cc2O)c(O)c1	inactive	
Cc1ccc(N(CC2=NCCN2)c2cccc(O)c2)cc1	inactive	
CCC(C(=O)OCCN(CC)CC)c1ccccc1 (stereo not drawn)	inactive	
COC(=O)c1cccc(Cl)c1	inactive	
Cc1cccc(C(C)(C)C)c1O	inactive	
CCCCCCCCCCCCCCCCCCOS(=O)(=O)O	inactive	
C[Si](C)(CCCN)O[Si](C)(C)CCCN	inactive	
CCCCCCCCCCCCOC(=O)c1ccc(O)cc1	inactive	
O=C1N(c2ccccc2)c2ccccc2C1(Cc1ccncc1)Cc1ccncc1	inactive	
CCC(C=O)CC	inactive	
Cc1ccc2c(Cl)cc(Cl)c(O)c2n1	inactive	
COc1ccc(CN(CCN(C)C)c2ncccn2)cc1	inactive	
CCN1CCCC1CN (stereo not drawn)	inactive	
O=C1C(CCS(=O)c2ccccc2)C(=O)N(c2ccccc2)N1c1ccccc1 (stereo not drawn)	inactive	
CCC(=O)c1c(O)cc(O)cc1O	inactive	
CCCCCCCCN(C)CCCCCCCC	inactive	
CC(C)(C)C(=O)O	inactive	
Cc1ccc(-n2[nH]c(C)c(N=Nc3cccc(-c4cccc(C(=O)O)c4)c3O)c2=O)cc1C	inactive	
CN(C)CC/C=C1/c2ccccc2COc2ccc(CC(=O)O)cc21	inactive	
C=Cc1ccccc1C=C	inactive	
O=C=NCc1cccc(CN=C=O)c1		0.972% [at 18.9 µM] (inactive)
Cc1cc(S(=O)(=O)O)c(N)cc1Cl	inactive	
O=Cc1ccc(F)c(Br)c1	inactive	
Cc1nc2ccccc2n1Cc1ccc(Cl)cc1	inactive	
CCC(CO)(CO)COCC(CC)(CO)CO	inactive	
CC(C)OC(=O)c1ccccc1	inactive	
OCC(CO)(CO)COCC(CO)(CO)CO	inactive	

molecular target: Beta-2 adrenergic receptor (Homo sapiens) (UniProt P07550); assay: Adrenergic beta2 receptor (ADRB2) small molecule antagonists, cell-based qHTS assay (AID 1963592); settings: CHO-ADRB2 cells, isoproterenol-stimulated cAMP HTRF ratio, 0.5 h; series mostly up to 92.4 µM; further: nearly all actives have a fitted effect of over 50% in size
Sequence (P07550 whole entry, looked up): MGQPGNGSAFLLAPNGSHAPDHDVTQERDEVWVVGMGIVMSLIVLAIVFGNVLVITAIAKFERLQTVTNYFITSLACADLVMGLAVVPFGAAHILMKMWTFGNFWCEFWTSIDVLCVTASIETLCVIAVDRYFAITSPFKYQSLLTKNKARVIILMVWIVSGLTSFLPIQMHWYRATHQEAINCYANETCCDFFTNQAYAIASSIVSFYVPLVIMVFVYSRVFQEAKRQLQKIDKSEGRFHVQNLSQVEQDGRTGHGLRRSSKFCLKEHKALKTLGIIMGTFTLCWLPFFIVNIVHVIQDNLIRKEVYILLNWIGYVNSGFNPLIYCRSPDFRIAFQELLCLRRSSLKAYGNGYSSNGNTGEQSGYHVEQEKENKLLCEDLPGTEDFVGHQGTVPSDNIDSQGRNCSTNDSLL
How it was run: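 Cells (CHO, stable ADRB2 overexpression) incubated 18-20hr at 37C; compounds added from DMSO; agonist mix (1nM isoproterenol, 100uM IBMX, 25uM Ro-20-1724) added; 0.5hr RT; d2-cAMP and anti-cAMP-cryptate added; 1hr RT; 665/615 nm read.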

Compound	Potency	activity change, negative = inhibition
COc1ccc(C(=O)c2ccc(OC)cc2O)c(O)c1	inactive	
CC(C)c1ccc(C(=O)N=C(N)N)cc1S(C)(=O)=O	inactive	
Cc1ccc(N(CC2=NCCN2)c2cccc(O)c2)cc1	inactive	
CCC(C(=O)OCCN(CC)CC)c1ccccc1 (stereo not drawn)	inactive	
COC(=O)c1cccc(Cl)c1	inactive	
Cc1cccc(C(C)(C)C)c1O	inactive	
Cc1cn[nH]c1	inactive	
CCCCCCCCCCCCCCCCCCOS(=O)(=O)O	inactive	
C[Si](C)(CCCN)O[Si](C)(C)CCCN	inactive	
O=C1N(c2ccccc2)c2ccccc2C1(Cc1ccncc1)Cc1ccncc1	inactive	
CCC(C=O)CC	inactive	
Cc1ccc2c(Cl)cc(Cl)c(O)c2n1	inactive	
CCN1CCCC1CN (stereo not drawn)	inactive	
O=C1C(CCS(=O)c2ccccc2)C(=O)N(c2ccccc2)N1c1ccccc1 (stereo not drawn)	inactive	
C/C(=N/NC(=O)c1ccncc1)C(=O)O	inactive	
O=C1Nc2cc(Cl)ccc2Oc2ccccc21	inactive	
Clc1ccc2c(c1)CCc1cccnc1C2=C1CCNCC1	inactive	
CCC(=O)c1c(O)cc(O)cc1O	inactive	

Compound	Potency	activity change, negative = inhibition
COc1ccc2c(c1)C(=O)N(CCc1ccc(S(=O)(=O)NC(=O)NC3CCCCC3)cc1)C(=O)C2(C)C	inactive	
CC(C)(C)C(=O)O	inactive	
OCCCCC(O)CO (stereo not drawn)	inactive	
Cc1ccc(-n2[nH]c(C)c(N=Nc3cccc(-c4cccc(C(=O)O)c4)c3O)c2=O)cc1C	inactive	
CN(C)CC/C=C1/c2ccccc2COc2ccc(CC(=O)O)cc21	inactive	
C=Cc1ccccc1C=C	inactive	
COc1ccc(/C=C/S(=O)(=O)NC(=O)c2ccc(C)cc2Cl)cc1	inactive	
O=C=NCc1cccc(CN=C=O)c1		-5.04% [at 19 µM] (inactive)
Cc1cc(S(=O)(=O)O)c(N)cc1Cl	inactive	
Nc1ccc(S(=O)(=O)Nc2ccccc2)cc1	inactive	
O=Cc1ccc(F)c(Br)c1	inactive	
Cc1nc2ccccc2n1Cc1ccc(Cl)cc1	inactive	
CCC(CO)(CO)COCC(CC)(CO)CO	inactive	
CC(C)OC(=O)c1ccccc1	inactive	
C[N+]1(CC2COC(c3ccccc3)(C3CCCCC3)O2)CCCCC1 (stereo not drawn)	inactive	
C=CC(=O)OCCOCCOC(=O)C=C	inactive	
OCC(CO)(CO)COCC(CO)(CO)CO	inactive	

From PubChem BioAssay (Tox21)
